Experimental data from PubChem BioAssay AID887 (National Center for Advancing Translational Sciences (NCATS), 2007).
“And” between values parts separate entries of the source, which are not always exact repeats. Equal values may be shown once. Screen size: about 74,000 compounds; about 1,100 (1.5%) were called active. Not shown: some 5% with an inconclusive outcome. The list comes from a sample in which actives are over-represented; it also holds similar structures and randomly drawn compounds. Unmarked numbers belong to inactive results. The call rests on the fitted dose curve; in most records, active means well fitted inhibition curve with a large enough effect; inconclusive means small, poorly fitted or top-dose-only effect; inactive means no such curve, though single readings can be large or run the other way.

These compounds were tested against Polyunsaturated fatty acid lipoxygenase ALOX15 (Homo sapiens) (UniProt P16050) (assay: qHTS Assay for Inhibitors of 15-hLO (15-human lipoxygenase)). Conditions: purified 15hLO-1, xylenol orange hydroperoxide absorbance; series mostly up to 57.1 µM; activity change, negative = inhibition: at the top concentration.
Method in brief: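 Compounds were preincubated 15 min at room temperature with 40 nM purified human enzyme (25 mM Hepes pH 7.5, 0.01% Triton X-100); 50 uM arachidonic acid reacted 6 min. Fe-xylenol orange detection, 30 min, absorbance ratio 573/405 nm.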
Further: nearly all actives have a fitted effect of over 55% in size.
On the % scale 0 is the no-effect control and ±100 the full control effect; potency means the concentration at half of the fitted maximal effect.

Polyunsaturated fatty acid lipoxygenase ALOX15 (Homo sapiens), sequence (P16050 whole entry, looked up): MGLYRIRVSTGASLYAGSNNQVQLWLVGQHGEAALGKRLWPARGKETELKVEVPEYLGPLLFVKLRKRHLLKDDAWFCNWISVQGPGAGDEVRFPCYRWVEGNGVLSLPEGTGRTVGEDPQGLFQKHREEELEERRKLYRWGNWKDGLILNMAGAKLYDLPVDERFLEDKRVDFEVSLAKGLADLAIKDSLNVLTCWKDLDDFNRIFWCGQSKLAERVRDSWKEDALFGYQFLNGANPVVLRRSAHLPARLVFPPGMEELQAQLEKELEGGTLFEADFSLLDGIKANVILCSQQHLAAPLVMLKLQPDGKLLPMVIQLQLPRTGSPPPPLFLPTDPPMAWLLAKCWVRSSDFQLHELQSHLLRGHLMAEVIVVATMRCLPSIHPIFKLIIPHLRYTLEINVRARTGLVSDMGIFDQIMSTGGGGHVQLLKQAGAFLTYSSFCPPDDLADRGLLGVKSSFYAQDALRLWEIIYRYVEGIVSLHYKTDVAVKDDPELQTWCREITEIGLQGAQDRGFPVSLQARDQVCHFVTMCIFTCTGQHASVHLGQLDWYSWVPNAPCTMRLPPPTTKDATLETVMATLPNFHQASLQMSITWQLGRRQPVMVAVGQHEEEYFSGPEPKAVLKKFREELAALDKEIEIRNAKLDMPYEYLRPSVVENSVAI

SMILES | activity change, negative = inhibition | Potency
COc1ccc(C(=O)n2nc(-c3ccc(C)cc3)nc2N)cc1OC | 8.21% | 
Cc1c(NC(=O)C(C)OC(=O)c2cc3c4ccccc4n(C)c3s2)c(=O)n(-c2ccccc2)n1C (stereo not given) |  | 31.6 µM (active)
CCC1=C/C(=C\c2ccc3c(c2)OCO3)C(=O)S1 |  | 25.1 µM (active)
Cc1cccc(C(=O)O)c1[N+](=O)[O-] | 2.6% | 
COc1ccccc1C(=O)n1nc(-c2ccccc2)nc1N |  | 12.6 µM (active)
O=C(O)c1ccc(Cl)c(S(=O)(=O)Nc2ccccc2Cl)c1 | -1.82% | 
C=CCn1c(CSc2nc3ccccc3s2)nnc1SCC(=O)NCc1ccco1 | -9.16% | 
COc1ccc(-c2nnc(SC(=O)N3c4ccccc4Sc4ccccc43)o2)cc1 |  | 3.16 µM (active)
Cc1ccc(-c2nc(CS(=O)CC(=O)N3CCN(c4ncccn4)CC3)c(C)o2)cc1 (stereo not given) | -6.88% | 
O=C(Oc1cc(OC(=O)c2ccccc2)c2c(c1)OC(c1ccc(OC(=O)c3ccccc3)c(OC(=O)c3ccccc3)c1)[C@@H](OC(=O)c1ccccc1)C2)c1ccccc1 (stereo not given in full) | -3.99% | 
CCCCOCCCNC(=O)c1ccccc1OCC | 2.13% [at 11.4 µM] | 
CCOc1ccc2[nH]c(=O)c(CN(Cc3nnnn3Cc3ccccc3)CC3CCCO3)cc2c1 (stereo not given) | 7.24% | 
C=C1C(=O)C23C(O)C1CCC2[C@]12COC3(O)C(O)C1C(C)(C)CC[C@H]2O (stereo not given in full) | 0.681% | 
O=C(O)[C@@H](O)Cc1ccccn1 | 2.76% [at 11.4 µM] | 
O=C(NCc1ccccn1)c1cc2ccccc2oc1=O | 4.58% | 
Cc1ccc2nc(CC(=O)c3ccc4ccccc4c3)c(=O)[nH]c2c1 | -4.04% [at 11.4 µM] | 
CO[C@H]1COC(=O)[C@@H](OCc2ccccc2)/C=C\[C@H](C)[C@@H](OC)COC(=O)[C@H](OCc2ccccc2)/C=C\[C@@H]1C | -2.96% [at 11.4 µM] | 
Cc1cc(C)c2nc(N3CCCC3)c(C#N)cc2c1 |  | 2 µM (active)
CCn1c(SCC(=O)Nc2nc3ccc(OC)cc3s2)nnc1-c1ccoc1C | -5.95% | 
O=C(CSc1nnc2scc(-c3ccc(F)cc3)n12)NCc1ccco1 | 3.22% | 

SMILES | activity change, negative = inhibition | Potency
Cc1ccc(S(=O)(=O)C(C#N)c2nc3ccccc3nc2N2CCCC2)cc1C (stereo not given) |  | 12.6 µM (active)
N#Cc1ccc(COC(=O)Cn2nnc(-c3ccccc3)n2)cc1 | -11.8% | 
CCOc1ccc2[nH]c(=O)c(CN(Cc3nnnn3CCc3ccccc3)CC3CCCO3)cc2c1 (stereo not given) | -10.3% | 
O=C1[C@H]2[C@H]3[C@H](O)[C@H](O)C/C(=N/OCc4ccccc4)[C@H]3CC[C@@H]2C(=O)N1Cc1ccccc1 | 6.17% [at 11.4 µM] | 
COc1cccc([C@H](O)Cn2cc(-c3ccc(CON=C(C)C)cc3)nn2)c1 | 15.5% [at 11.4 µM] | 
CO[C@@H]1COC(=O)[C@H](Cc2ccccc2)NC(=O)C/C=C\[C@@H](C)[C@H](OC)COC(=O)[C@@H](C)NC(=O)C/C=C\[C@H]1C | 2.31% [at 11.4 µM] and 5.99% [at 11.4 µM] | 
CC(C)(C)c1ccc(OC2C=CC(C#Cc3ccccc3)OC2CO)cc1 (stereo not given) | -12.4% [at 11.4 µM] | 
CO[C@H]1COC(=O)[C@H](Cc2ccccc2)NC(=O)C/C=C\[C@@H](C)[C@H](OC)COC(=O)C/C=C\[C@@H]1C | 10.5% [at 11.4 µM] | 
CC(C)C(N)C(=O)OCCOCn1cnc2c(=O)[nH]c(N)nc21 (stereo not given) | 13.5% | 
CC1(C)OC2CC(=O)OC[C@@]23C1CC(=O)[C@]1(C)C3CC[C@@]2(C)C(c3ccoc3)OC(=O)C3O[C@@]321 (stereo not given in full) | 2.09% | 
CCC(CCC(C)C1CCC2C3CC=C4CC(O)CC[C@@]4(C)C3CC[C@@]12C)C(C)C (stereo not given in full) | -3.31% | 
CCOC(=O)c1cccc(NC(=O)CCn2nnc3ccccc32)c1 | -10.8% | 
Cc1ccc2c(c1)C(O)(CC(=O)c1cccnc1)C(=O)N2 (stereo not given) | 0.486% | 
CCOCCCN1C(=O)CN(C2CCCCC2)C(=O)C1c1ccc(OCC)c(OC)c1 (stereo not given) | 2.68% | 
Oc1c(Br)cc(CN(Cc2cc(Br)c(O)c(Br)c2)C2CCCCC2)cc1Br | 11.3% [at 11.4 µM] | 
Cc1cccn2c(=O)c3cc(C(=O)NCc4ccccn4)n(C)c3nc12 | 15.7% | 
Cc1cccc2c3c(ccc12)C1=C(C(=O)C3=O)C(C)CO1 (stereo not given) | -24.2% | 
CCCc1nc2c(C)cc(-c3nc4ccccc4n3C)cc2n1Cc1ccc(-c2ccccc2C(=O)O)cc1 | 3% | 
COc1ccc(C(=O)n2nc(-c3ccc(Cl)cc3)nc2N)cc1OC | 9.61% | 
CC(CCC(=O)O)C1CCC2C3C(O)C[C@@H]4CC(O)CC[C@@]4(C)C3CC[C@@]12C (stereo not given in full) | inactive | 
